Shown are actives, neighbours in structure and some others; about 10% of the full set was active somewhere.
L3MBTL1 block – L3MBTL1 (human) inhibition; Q9Y468; AlphaScreen L3MBTL1–H3K9me1 peptide binding; Potency, µM (top dose mostly 57.1 µM), inactives show at the top dose activity, negative = inhibition, actives largely listed as inhibitors; 230,000 tested, 0.66% active; AID 485360; further: on the % scale 0 is the no-effect control and ±100 the full control effect; nearly all actives have a fitted effect of over 60% in size
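Displacement of a biotinylated histone H3(1-15) peptide monomethylated at Lys9 (75 nM) from L3MBTL1 (50 nM) was measured by AlphaScreen after a 30 min room-temperature compound incubation; cefsulodin titration served as intraplate control.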
JMJD2A Tudor – blocks the human JMJD2A Tudor domain; O75164; AlphaScreen JMJD2A-Tudor / H3K4me3 peptide binding; Potency, µM (doses to about 114 µM), without a hit: at the highest dose activity change, negative = inhibition, most hits filed as inhibitors; 390,000 tested, 4.4% active; AID 504339; further: on the % scale 0 is the no-effect control and ±100 the full control effect; nearly all actives have a fitted effect of over 50% in size
G9a block – inhibitors of human histone lysine methyltransferase G9a. AID 504332. Potency, µM (top dose mostly 102 µM), for inactives: at the highest dose activity, negative = inhibition, usual class: inhibitors. Q96KQ7. G9a H3K9 monomethylation, AlphaScreen, 2 h. 350,000 tested, 8.8% active; further: on the % scale 0 is the no-effect control and ±100 the full control effect; nearly all actives have a fitted effect of over 75% in size
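Step 1: enzyme (final 20 nM) with compound, 15 min RT. Step 2: substrate peptide 500 nM and SAM 20 uM, 2 h RT. Step 3: anti-H3K9me1 antibody and AlphaScreen beads, 10 min, then plate read.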
HP1b binding inh – HP1-beta chromodomain-methylated histone interaction inhibition | AlphaScreen HP1-beta / biotin-H3K9me3 peptide binding | Potency, µM (highest dose often 114 µM), for inactives: at the top dose activity change, negative = inhibition, actives largely listed as inhibitors | 390,000 tested, 0.56% active; further: nearly all actives have a fitted effect of over 70% in size
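AlphaScreen: HP1-beta (50 nM) preformed 30 min with biotin-H3(1-18)K9me3 peptide (50 nM) in PBS pH 7.4, 0.01% Tween-20. Compound added for 30 min at RT, then streptavidin donor/nickel chelate acceptor beads (10 ug/mL) for 30 min.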
GLS inh – inhibitors of human glutaminase (GLS) | 410,000 tested, 0.21% active | Potency, µM (series often up to 45.5 µM), for inactives: at the highest dose activity change, negative = inhibition, actives largely listed as inhibitors | GLS enzymatic activity, qHTS titration | AID 624170; further: on the % scale 0 is the no-effect control and ±100 the full control effect
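hKGA in 45 mM KH2PO4 (pH 8.2), 0.02% Tween-20 with compound, then 1mM L-Glutamine (stock as added) plus glutamate oxidase/HRP/Amplex red coupling mix. Fluorescence read initially and after 30 min at RT; signal change reflects glutamate formation.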
BAZ2B inh – blocks human BAZ2B; Q9UIF8; AlphaScreen BAZ2B-H3K14Ac peptide displacement; Potency, µM (doses to about 114 µM), for inactives: at the top dose activity change, negative = inhibition, hits mostly inhibitors; 360,000 tested, 4.4% active; AID 504333; further: on the % scale 0 is the no-effect control and ±100 the full control effect; nearly all actives have a fitted effect of over 60% in size
Target sequence (Q9UIF8 whole entry, looked up): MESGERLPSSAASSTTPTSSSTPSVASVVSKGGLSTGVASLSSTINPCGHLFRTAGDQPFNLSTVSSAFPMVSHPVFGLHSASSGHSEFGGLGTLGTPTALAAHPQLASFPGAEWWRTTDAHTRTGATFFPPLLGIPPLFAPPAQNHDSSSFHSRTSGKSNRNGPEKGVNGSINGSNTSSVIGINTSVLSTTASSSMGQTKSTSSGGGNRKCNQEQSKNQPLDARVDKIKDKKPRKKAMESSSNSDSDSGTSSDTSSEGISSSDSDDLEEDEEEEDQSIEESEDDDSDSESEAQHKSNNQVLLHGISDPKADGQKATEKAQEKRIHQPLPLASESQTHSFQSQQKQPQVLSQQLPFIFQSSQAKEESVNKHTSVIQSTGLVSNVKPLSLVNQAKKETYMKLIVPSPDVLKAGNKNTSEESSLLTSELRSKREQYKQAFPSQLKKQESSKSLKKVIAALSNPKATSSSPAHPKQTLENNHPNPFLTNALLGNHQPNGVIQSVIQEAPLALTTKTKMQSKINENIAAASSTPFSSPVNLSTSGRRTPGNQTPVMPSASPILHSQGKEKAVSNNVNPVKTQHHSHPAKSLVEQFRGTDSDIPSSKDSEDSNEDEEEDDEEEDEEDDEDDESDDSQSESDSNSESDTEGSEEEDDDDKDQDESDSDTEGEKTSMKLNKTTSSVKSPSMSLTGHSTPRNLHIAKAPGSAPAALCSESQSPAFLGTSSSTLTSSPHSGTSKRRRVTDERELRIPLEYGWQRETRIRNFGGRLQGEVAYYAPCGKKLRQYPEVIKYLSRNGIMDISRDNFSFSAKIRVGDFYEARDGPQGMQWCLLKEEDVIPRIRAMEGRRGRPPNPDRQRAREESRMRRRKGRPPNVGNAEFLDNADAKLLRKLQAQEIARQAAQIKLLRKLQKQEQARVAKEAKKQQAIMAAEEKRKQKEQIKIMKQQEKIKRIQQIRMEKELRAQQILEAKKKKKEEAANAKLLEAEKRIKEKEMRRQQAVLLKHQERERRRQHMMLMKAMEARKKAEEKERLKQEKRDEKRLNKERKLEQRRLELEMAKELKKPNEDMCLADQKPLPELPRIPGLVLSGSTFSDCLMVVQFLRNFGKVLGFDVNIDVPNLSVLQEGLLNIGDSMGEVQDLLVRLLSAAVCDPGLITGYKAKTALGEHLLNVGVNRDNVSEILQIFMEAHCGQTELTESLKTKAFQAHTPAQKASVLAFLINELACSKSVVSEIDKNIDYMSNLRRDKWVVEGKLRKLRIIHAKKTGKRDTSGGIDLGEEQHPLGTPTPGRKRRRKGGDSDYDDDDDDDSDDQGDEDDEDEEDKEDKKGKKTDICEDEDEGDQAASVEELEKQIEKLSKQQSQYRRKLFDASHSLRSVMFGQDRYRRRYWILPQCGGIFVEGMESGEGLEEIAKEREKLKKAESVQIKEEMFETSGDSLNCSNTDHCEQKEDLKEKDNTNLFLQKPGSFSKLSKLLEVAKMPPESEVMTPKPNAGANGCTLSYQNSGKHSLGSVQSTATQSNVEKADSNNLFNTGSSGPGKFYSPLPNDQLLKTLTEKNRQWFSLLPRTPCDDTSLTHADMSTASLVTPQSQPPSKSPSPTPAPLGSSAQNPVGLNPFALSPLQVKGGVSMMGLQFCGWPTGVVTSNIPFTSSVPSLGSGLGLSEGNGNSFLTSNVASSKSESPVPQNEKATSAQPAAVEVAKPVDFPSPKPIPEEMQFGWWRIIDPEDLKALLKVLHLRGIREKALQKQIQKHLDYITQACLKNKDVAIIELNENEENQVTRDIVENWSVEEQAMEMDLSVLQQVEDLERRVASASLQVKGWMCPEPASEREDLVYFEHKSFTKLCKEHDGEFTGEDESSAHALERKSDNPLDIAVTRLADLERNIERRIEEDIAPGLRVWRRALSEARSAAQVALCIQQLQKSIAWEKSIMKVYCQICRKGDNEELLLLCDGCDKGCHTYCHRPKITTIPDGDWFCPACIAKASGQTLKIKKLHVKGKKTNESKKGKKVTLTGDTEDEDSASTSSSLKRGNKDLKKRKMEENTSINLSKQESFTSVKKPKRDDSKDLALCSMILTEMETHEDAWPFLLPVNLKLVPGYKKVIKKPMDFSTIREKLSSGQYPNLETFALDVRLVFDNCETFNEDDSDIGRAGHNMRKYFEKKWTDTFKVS
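AlphaScreen displacement of biotin-H3(5-23)K14Ac peptide (50 nM final) from BAZ2B (50 nM final) in PBS pH 7.4, 0.01% Tween-20; complex preformed 30 min RT, then compounds (top 110 uM) 30 min RT, beads 20 min dark.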
Active calls of the source: *; ? = inconclusive; nt = no result given; [ ] = another dose, or the depositor's remark. The call rests on the fitted dose curve; in most records, active means well fitted curve in the direction sought with a large enough effect; inconclusive means small, poorly fitted or top-dose-only effect, or another doubt; inactive means no such curve, though single readings can be large; an effect the other way counts as inactive or inconclusive. Potency means the concentration at half of the fitted maximal effect.

SMILES	L3MBTL1 block	JMJD2A Tudor	G9a block	HP1b binding inh	GLS inh	BAZ2B inh
CC(NC(=O)CN1c2cccc3cccc(c23)S1(=O)=O)c1ccccc1 (configuration not stated)	nt	nt	nt	nt	3%	nt
N#CC(C#N)=C1C=CC=CN1/C(=C\c1ccco1)C(=O)c1ccccc1	?	-31%	18µM*	15%	3%	0%
CCOC(=O)C1CCCCN1Cc1ccc(F)c(Br)c1 (configuration not stated)	nt	?	22µM*	?	-3%	12%
Cc1ccc(S(=O)(=O)N/N=C\c2ccc([N+](=O)[O-])o2)cc1C	nt	-17%	79%	43%	10%	-5%
COc1ccccc1-c1nnc(C2CCN(S(=O)(=O)c3ccc([N+](=O)[O-])cc3)CC2)o1	nt	-14%	nt	2%	5%	?
NC(=O)CC(NC(=O)Cc1ccc(Br)cc1)c1ccc(NCCN2CCCC2)c([N+](=O)[O-])c1 (configuration not stated)	0%	-14%	nt	34%	8%	-5%
C#CCOCCOCCOCCNc1nc(N2CCOCC2)nc(N2CCN(C(=O)CCCCCCCCCCNC(=O)[C@@H](CCSC)n3cc(CCO)nn3)CC2)n1	2%	-32%	12%[2.33 µM]	10%	2%	-5%
C#CCOCCOCCOCCNc1nc(N2CCN(C(=O)[C@H]([C@@H](C)CC)n3cc([C@@H](N)Cc4ccc(O)cc4)nn3)CC2)nc(N2CCN(C(=O)[C@H]([C@@H](C)CC)n3cc([C@@H](N)Cc4ccc(O)cc4)nn3)CC2)n1	-16%	?	-1%[12.7 µM]	35%	13%	50µM*
CCc1cccc(OCCCCNCCOC)c1	-5%	7.1µM*	7.9µM*	?	5%	nt
CCCCc1nnc2c(N(C)S(=O)(=O)c3ccccc3)nc3ccccc3n12	0%	-7%	71µM*	9%	8%	-7%
CC(C)(C)S(=O)(=O)c1cnc(-c2ccccn2)nc1N	-19%	?	nt	17%	0%	79µM*
CCOc1ccc2c(c1)nc(SCC(=O)c1ccc(Br)s1)n2C	-4%	40µM*	40µM*	-21%	-3%	-39%
Cc1ccc(Cl)cc1N1CCN(C(=O)c2cccn2-c2nnc(N3CCCC3)s2)CC1	nt	-19%	-28%[59 µM]	11%	-1%	-31%
CCOc1ccc(NC(=O)c2cccc(-n3cccc3)c2)cc1S(=O)(=O)N1CCOCC1	5.6µM*	nt	-7%[2.33 µM]	nt	nt	5µM*
COc1cccc(-n2c(COc3ccccc3C)nnc2SCC(=O)O)c1	0%	-12%	45µM*	24%	2%	-5%
COc1ccc(C(=O)NCC(c2cccnc2)N2CCc3ccccc32)cc1OC (configuration not stated)	nt	11%	2%[59 µM]	30%	7%	-2%
Cc1cccc(Nc2nc(N)c([N+](=O)[O-])c(N3CCCC(C)C3)n2)c1 (configuration not stated)	32µM*	40µM*	40µM*	-37%	15%	40µM*
CCCN1CNc2c(c(=O)[nH]c(=S)n2CCc2ccc(Cl)cc2Cl)C1	nt	-12%	nt	13%	nt	nt
CC1=NN(c2ccc(S(=O)(=O)O)cc2C)C(=O)C1	-17%	50µM*	25µM*	42%	0%	56µM*
CCOc1cccc(C(=O)N(Cc2ccc(C)o2)C2CCS(=O)(=O)C2)c1 (configuration not stated)	nt	-30%	-17%[59 µM]	7%	-3%	-21%
COc1ccc(C(=O)Nc2ccccc2C(=O)NC(Cc2c[nH]c3ccccc23)C(=O)O)cc1 (configuration not stated)	-12%	-14%[11.4 µM]	?	-19%	15%	79µM*
CC(C)NC(=O)c1ccc(Cn2c(=O)c3cccn3c3cccnc32)cc1	nt	13%	7%[59 µM]	28%	8%	-4%
COc1ccc2c(c1)[nH]c1c(N3CCSCC3)ncnc12	-9%	-13%	nt	11%	-8%	?
COc1ccccc1CNCC(=O)N1CC(=O)Nc2ccccc21	7%	20µM*	10µM*	-8%	8%	50µM*
O=C(NCc1ccccc1F)C1CCN(c2nnc(-n3cccc3)s2)CC1	nt	-22%	-2%[59 µM]	2%	5%	10%[57.1 µM]
SMILES	L3MBTL1 block	JMJD2A Tudor	G9a block	HP1b binding inh	GLS inh	BAZ2B inh
Cc1ccc(C(=O)Nc2ccccc2C(=O)OCc2cc(=O)n3nc(C4CC4)sc3n2)cc1	nt	6%	2%[12.7 µM]	43%	-2%	-1%
Cc1nn(-c2ccccc2)c2c1C(c1ccc(Br)s1)C(C#N)=C(N)O2 (configuration not stated)	?	13µM*	16µM*	?	-4%	11µM*
CC1=CCC(/C=N\Nc2nnc3c(n2)[nH]c2ccccc23)CC1 (configuration not stated)	-6%	nt	-8%[59 µM]	nt	nt	50µM*
CC1CC(C)CN(c2oc(-c3ccc(OCc4ccccc4Cl)cc3)nc2C#N)C1 (configuration not stated)	nt	1%[57.1 µM]	nt	-10%[57 µM]	nt	nt
Cc1ccccc1-n1c(-c2ccncc2)n[nH]c1=S	nt	14µM*	?	21%	-4%	-36%
Clc1ncc(C#Cc2ccccc2)c2ncncc12	nt	-29%	nt	6%	nt	nt
O=C(CN1C(=O)S/C(=C\C=C\c2ccccc2)C1=O)N1CCCCC1	nt	-8%	?	33%	0%	-20%
c1ccc(N/N=C2\CCCc3ccccc32)nc1	?	-18%	-4%	3%	-28%	?
CC1CCC(NC(=O)CN2C(=O)C3CCCN3c3ncc(Cl)cc32)CC1 (configuration not stated)	5%	nt	?	nt	nt	6%
COc1ccc(CNC(=O)COC(=O)c2cc(-c3ccco3)nc3ccccc23)cc1	nt	nt	10µM*	nt	nt	50µM*
CN(C)S(=O)(=O)c1cccc(NC(=S)N/N=C/C2CC=CCC2)c1 (configuration not stated)	-1%	13µM*	5.6µM*	38%	2%	-25%
